# An excerpt weighted towards active compounds, which were near 11% of everything screened.
# HP1b chromo inh: HTS for Inhibitors of HP1-beta Chromodomain Interactions with Methylated Histone Tails | Potency, µM (series often up to 114 µM), without a hit: top-dose activity change, negative = inhibition, actives largely listed as inhibitors | Chromobox protein homolog 1 (Homo sapiens), P83916 | AlphaScreen HP1-beta / biotin-H3K9me3 peptide binding | 390,000 compounds, 0.56% hits; also: nearly all actives have a fitted effect of over 70% in size
#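 HP1-beta protein (50 nM final) preincubated 30 min at room temperature with biotinylated H3(1-18)K9me3 peptide (50 nM) in PBS pH 7.4, 0.01% Tween-20, then compound added for 30 min. AlphaScreen streptavidin donor/nickel chelate acceptor beads (10 ug/mL final), 30 min dark, luminescence read.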
# PLK1 PBD block: qHTS for Inhibitors of PLK1-PDB (polo-like kinase 1 - polo-box domain): Primary Screen. Potency, µM, for inactives: max response, negative = inhibition, hits mostly inhibitors. AID 720504, 2013. Serine/threonine-protein kinase PLK1 (Homo sapiens), P53350. Plk1 PBD binding of FITC phosphopeptide, fluorescence polarization. 360,000 compounds, 2.8% hits; also: series mostly up to about 57 µM; % is scaled to controls: 0 for no effect and ±100 for the full control effect; nearly all actives have a fitted effect of over 65% in size
# BAZ2B inh: qHTS Assay for Inhibitors of BAZ2B; Potency, µM (titrated, usually from 114 µM), for inactives: at the top dose activity change, negative = inhibition, most hits filed as inhibitors; Bromodomain adjacent to zinc finger domain protein 2B (Homo sapiens), Q9UIF8; AlphaScreen BAZ2B-H3K14Ac peptide displacement; 360,000 compounds, 4.4% hits; AID 504333, 2011; also: % is scaled to controls: 0 for no effect and ±100 for the full control effect; nearly all actives have a fitted effect of over 60% in size
#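 Protein-peptide AlphaScreen: BAZ2B 50 nM, b-H3K14Ac 50 nM, 1x PBS pH 7.4 + 0.01% Tween-20. Preincubation 30 min RT; cpd 30 min RT (top 110 uM); beads 20 min RT, light-protected.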
# JMJD2A Tudor: qHTS Assay for Inhibitors of JMJD2A-Tudor Domain; Lysine-specific demethylase 4A (Homo sapiens), O75164; AlphaScreen JMJD2A-Tudor / H3K4me3 peptide binding; Potency, µM (titrated, usually from 114 µM), without a hit: top-dose activity change, negative = inhibition, actives largely listed as inhibitors; AID 504339, 2011; 390,000 compounds, 4.4% hits; also: % is scaled to controls: 0 for no effect and ±100 for the full control effect; nearly all actives have a fitted effect of over 50% in size
# Target sequence (O75164 whole entry, looked up, the tested form may be a part): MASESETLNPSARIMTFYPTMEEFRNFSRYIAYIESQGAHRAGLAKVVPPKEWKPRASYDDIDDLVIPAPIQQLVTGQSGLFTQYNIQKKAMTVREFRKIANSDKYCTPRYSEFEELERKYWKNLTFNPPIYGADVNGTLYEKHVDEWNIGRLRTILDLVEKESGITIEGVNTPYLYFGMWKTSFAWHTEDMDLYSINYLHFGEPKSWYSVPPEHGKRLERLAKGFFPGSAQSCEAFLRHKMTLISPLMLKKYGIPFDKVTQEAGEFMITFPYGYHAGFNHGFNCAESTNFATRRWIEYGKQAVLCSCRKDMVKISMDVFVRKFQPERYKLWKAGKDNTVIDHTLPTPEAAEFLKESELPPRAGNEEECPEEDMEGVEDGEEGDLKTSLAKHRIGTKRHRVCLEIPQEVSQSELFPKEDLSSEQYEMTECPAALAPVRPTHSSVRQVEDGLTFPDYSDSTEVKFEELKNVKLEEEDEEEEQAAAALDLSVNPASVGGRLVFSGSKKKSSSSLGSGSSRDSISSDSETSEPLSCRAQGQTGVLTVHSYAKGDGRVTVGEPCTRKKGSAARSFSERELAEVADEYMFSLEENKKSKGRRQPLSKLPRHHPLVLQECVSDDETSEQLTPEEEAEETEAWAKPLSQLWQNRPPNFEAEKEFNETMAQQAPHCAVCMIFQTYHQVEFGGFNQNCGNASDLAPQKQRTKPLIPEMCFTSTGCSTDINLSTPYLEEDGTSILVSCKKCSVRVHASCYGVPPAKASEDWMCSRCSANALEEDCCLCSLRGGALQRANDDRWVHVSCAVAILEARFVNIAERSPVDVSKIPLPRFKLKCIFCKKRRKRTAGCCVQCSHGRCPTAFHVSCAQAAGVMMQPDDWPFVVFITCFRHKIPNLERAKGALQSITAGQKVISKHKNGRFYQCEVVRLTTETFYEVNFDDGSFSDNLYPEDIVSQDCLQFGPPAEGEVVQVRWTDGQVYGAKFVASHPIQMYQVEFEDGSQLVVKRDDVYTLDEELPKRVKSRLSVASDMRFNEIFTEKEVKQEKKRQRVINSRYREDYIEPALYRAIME
# G9a inh: qHTS Assay for Inhibitors of Histone Lysine Methyltransferase G9a; Histone-lysine N-methyltransferase EHMT2 (Homo sapiens), Q96KQ7; G9a H3K9 monomethylation, AlphaScreen, 2 h; Potency, µM (top dose mostly 102 µM), inactives show at the top dose activity, negative = inhibition, actives largely listed as inhibitors; 350,000 compounds, 8.8% hits; AID 504332, 2011; also: % is scaled to controls: 0 for no effect and ±100 for the full control effect; nearly all actives have a fitted effect of over 75% in size
#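 Signal arises when biotinylated H3K9 peptide, once monomethylated, bridges streptavidin donor and antibody-captured acceptor beads. Enzyme at 20 nM was preincubated 15 min with test compounds; peptide 500 nM and SAM 20 uM then reacted for 2 h.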
# VDR inhibitor: Inhibitors of the vitamin D receptor (VDR): qHTS; AID 504847, 2011; Potency, µM, for the others: max response, negative = inhibition, most hits filed as inhibitors; 400,000 compounds, 0.93% hits; VDR-SRC2-3 peptide fluorescence polarization, 2 h; also: % is scaled to controls: 0 for no effect and ±100 for the full control effect
#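 The screen uses fluorescence polarization to detect compounds that interfere with recruitment of the SRC2-3 coactivator peptide to VDR; plates are read after 2 h at room temperature.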
# Active calls of the source: *; ? = inconclusive; . = not tested or not shown; [ ] = dose if it differs, or a comment. Calls follow the shape of the dose curve; as a rule, active = well fitted curve in the direction sought with a large enough effect; inconclusive = small, poorly fitted or top-dose-only effect, or another doubt; inactive = no such curve, though single readings can be large; an effect the other way counts as inactive or inconclusive. Potency is read from the fitted curve at half-maximal effect.
SMILES,HP1b chromo inh,PLK1 PBD block,BAZ2B inh,JMJD2A Tudor,G9a inh,VDR inhibitor
Cc1nn(CC(=O)NCCCc2ccccc2)c(=O)c2cccn12,39%,-1%,-3%,11%,13%[59 µM],-15%
COc1ccccc1C(=O)Nc1ccc2c(c1)nc1n2CCN(Cc2ccccc2)C1,9%,-8%,-14%,-20%,16µM*,-12%
COc1cccc(CC(NC(C)=O)C(=O)NC2CCN(C(=O)c3ccc(Cl)cc3)CC2)c1 (stereo unspecified),27%,-1%,-3%,3%,0%,-2%
Cc1nn(Cc2ccc(F)cc2)c2sc(C(=O)Nc3ccc(N4CCOCC4)cc3N3CCOCC3)cc12,?,-4%,40µM*,?,11µM*,-7%
COc1ccc(NC(=O)CCOc2ccc(C)cc2)c(OC)c1,9%,-8%,-6%,-15%,.,2%
O=C(Nc1nc(-c2ccco2)c(-c2ccco2)s1)c1cnccn1,0%,-12%,?,-34%,10µM*,-14%
Cc1cc(C)c(NC(=O)CSc2nnc(-c3ccccn3)n2N)c(Cl)c1,-1%,-17%,14µM*,45µM*,-33%,8%
Cc1ccc(Nc2nc(N)nc(COC(=O)C3=COCCO3)n2)cc1,26%,-9%,-2%,-17%,10%[12.7 µM],21%
CCOC(=O)CCc1c(C)c2cc3c(c(C)c2oc1=O)OCN(CCc1ccccc1OC)C3,47%,.,-15%,-19%,-6%[59 µM],-2%
CC(C(=O)Nc1ccc(O)cc1C(=O)O)N1C(=O)/C(=C\c2cccs2)SC1=S (stereo unspecified),?,6.7µM*,50µM*,45µM*,7.9µM*,45µM*
Cc1ccn(CCC(=O)Nc2ccc(-c3ccno3)cc2)n1,6%[57 µM],-5%,-3%,-15%,-12%,-7%
Cc1c(NC(=O)CSc2n[nH]c(=O)n2-c2ccccc2)c(=O)n(-c2ccccc2)n1C,?,27µM*,-7%,22µM*,-1%,?
CC1(C)CCC(C)(C)c2cc([S+](=O)([O-])N3CCN([S+](=O)([O-])c4c(F)cccc4F)CC3)ccc21,.,.,.,-22%,.,.
CCc1ccc(O)c(N=Cc2cccc(C)c2O)c1,-3%,0%,-34%,?,2.5µM*,0%
NC(N)=NC(N)=Nc1ccc(O)cc1,32%,-2%,0%,-10%,3%,-26%
CCCCn1c(N)c(N(CCOC)C(=O)CC2CCCCC2)c(=O)[nH]c1=O,21%,-6%,.,-5%,.,-7%
COc1ccc2ccc(O)c(CN(C)CC(=O)Nc3ccccc3C(F)(F)F)c2c1,-20%,11µM*,-13%,?,7.9µM*,?
Cc1cccc(CC2S/C(=N/c3cccc(C)n3)NC2=O)c1 (stereo unspecified),20%,-15%,0%,-12%,38%[59 µM],1%
COc1ccc(S(=O)(=O)N2CCN(Cc3cccc(OC)c3OC)CC2)cc1,21%,-15%,-11%,-9%,0%[0.501 µM],-2%
COc1ccccc1NC(=O)CSc1nnc(CCNC(=O)c2ccc(C)cc2)n1C,41%,-4%,-1%,1%,?,-20%
CCCOc1ccc(N/C=C/C(=O)c2ccc(OC)c(OC)c2)cc1,14%,21µM*,-10%,28µM*,.,?
COCCCn1c(Cc2csc(Nc3cccc(Cl)c3)n2)nnc1SCC(=O)OC,-7%,-16%,?,56µM*,28µM*,11%
CC(=O)C1C(=O)CC(c2ccc(Cl)cc2)CC1=O (stereo unspecified),9%,2%,-23%,?,56µM*,-8%
CC(=O)c1cc(-c2ccccc2)n(CCC(=O)Nc2ccc(C)cc2C)c1C,15%,.,-4%,-5%,3%[59 µM],5%
CCC/C=C1/CCCOC(C(=O)NCc2ccc(C)o2)(C(F)(F)F)C1 (stereo unspecified),24%,?,.,-10%,.,50µM*
SMILES,HP1b chromo inh,PLK1 PBD block,BAZ2B inh,JMJD2A Tudor,G9a inh,VDR inhibitor
Nc1nc(-c2ccc(Br)s2)c(Br)s1,-29%,?,40µM*,?,?,-9%
O=C(COc1ccc(F)cc1Cl)Nc1ccc(N2CCOCC2)cc1N1CCOCC1,-4%,-10%,-10%,-28%,35µM*,-12%
CCCc1cc(=O)[nH]c(SCC(=O)N(CCOC)c2c(N)n(Cc3ccccc3)c(=O)[nH]c2=O)n1,49%,0%,9%,-1%,50µM*,-14%
Cc1csc(CNc2ncnc3ccc(-c4ccc5c(c4)OCO5)cc23)c1,77%,.,3%,-14%,4%[12.7 µM],11%
COc1ccc(-c2csc(NC3CCCCC3)n2)c(OC)c1,?,?,-35%,?,45µM*,-10%
O=[N+]([O-])c1cc(C=Nc2ccc3ccccc3c2)ccc1Br,50µM*,-10%,28µM*,50µM*,10µM*,-2%
Cn1cccc1C(=O)OCC(=O)c1cc2ccccc2o1,-8%,3%,-22%,?,45µM*,-2%
COc1cccc(NC(=S)/C(=C(\[O-])c2cc(C)n(-c3ccccc3F)c2C)[n+]2ccc(N(C)C)cc2)c1,-18%,-24%,40µM*,25µM*,35µM*,2%
O=C(O)COCc1nc2ccccc2s1,59%,-2%,-25%,-2%,50µM*,-3%
O=C(/C=C/c1ccc(F)cc1)Nc1cc(S(=O)(=O)N2CCOCC2)ccc1N1CCCC1,-2%,2%,-4%,-30%,-15%,-2%
Cc1ccc(N=Nc2c(O)[nH]c3ccc(F)cc23)cc1,10%,120%,-30%,-2%,20µM*,-4%
CCn1c(CSCc2ccccc2)n[nH]c1=S,23%,-5%,-25%,18µM*,7.1µM*,13%
COc1ccc(CN(C(=O)Nc2cc(C)ccc2C)C2CCN(C(C)=O)CC2)cc1,17%,.,1%,-11%,11%[59 µM],-3%
CC(C)N1C(=O)NC2NC(=O)N(C(C)C)C21 (stereo unspecified),.,-7%,.,.,.,.
CC(C)CC(c1nnnn1Cc1ccc(F)cc1)N1CCC(C(N)=O)CC1 (stereo unspecified),38%,-9%,0%,-19%,22%[12.7 µM],-7%
O=c1[nH][nH]c2c1[C@@H](c1ccc(F)cc1)O[C@H](CCOCc1ccccc1)C2,.,-12%,.,.,.,.
Cn1c(Cn2c(=O)sc3ccccc32)nnc1SCC(=O)NC1CCCC1,22%,24µM*,4%,-32%,12%[59 µM],-23%
Cn1cc(Br)c(C(=O)Nc2sc3c(c2C(N)=O)CCCC3)n1,-10%,-29%,-5%,-19%,35µM*,14%
